# In PubChem BioAssay AID1159580 (chemical genetic matrix, 2015):
# Screen size: about 5,500 compounds; about 2,000 (36%) were called active. Roughly 18% stayed inconclusive and do not appear here. The list shows a part of the results. Values without a mark were called inactive. Cut-off read from the data, not from the text of the source: active = normalized growth mostly below about 0.91 (no sharp cut-off); inconclusive = no clear call, values can overlap the other calls; inactive = mostly above about 0.92.
# Experiment: chemical genetic growth profiling, strain panel (AID 1159580);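 note: tested at 20 µM; growth read once vehicle control cultures reached saturation at 30 °C; 1 = growth at the plate median or of vehicle wells; lower values mean less growth of the strain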
# Settings: S. cerevisiae deletion strains, growth OD
smiles,measurement,setting,value
O=S1OCC2C(CO1)C1(Cl)C(Cl)=C(Cl)C2(Cl)C1(Cl)Cl (centres undefined),normalized growth,"locus YAL013W, strain DEP1, hits give low values",0.973
same,normalized growth,"locus YAL021C, strain ccr4, hits give low values",0.982
same,normalized growth,"locus YAL026C, strain drs2, hits give low values",0.98
same,normalized growth,"locus YAL030W, strain snc1, hits give low values",0.993
same,normalized growth,"locus YBL061C, strain skt5, hits give low values",1
same,normalized growth,"locus YBR009C, strain hhf1, hits give low values",0.989
same,normalized growth,"locus YBR021W, strain FUR4, hits give low values",0.993
same,normalized growth,"locus YBR023C, strain chs3, hits give low values",0.987
same,normalized growth,"locus YBR171W, strain sec66, hits give low values",0.974
same,normalized growth,"locus YBR229C, strain ROT2, hits give low values",0.998
same,normalized growth,"locus YBR231C, strain swc5, hits give low values",0.992
same,normalized growth,"locus YBR279W, strain paf1, hits give low values",1
same,normalized growth,"locus YCL011C, strain gbp2, hits give low values",0.98
same,normalized growth,"locus YCL016C, strain dcc1, hits give low values",0.999
same,normalized growth,"locus YCL029C, strain bik1, hits give low values",0.972
same,normalized growth,"locus YCL061C, strain MRC1, hits give low values",0.983
same,normalized growth,"locus YCL069W, strain vba3, hits give low values",0.99
same,normalized growth,"locus YCR088W, strain abp1, hits give low values",0.98
same,normalized growth,"locus YDL005C, strain med2, hits give low values",1
same,normalized growth,"locus YDL035C, strain GPR1, hits give low values",0.983
same,normalized growth,"locus YDL040C, strain nat1, hits give low values",0.994
same,normalized growth,"locus YDL074C, strain BRE1, hits give low values",0.999
same,normalized growth,"locus YDL101C, strain DUN1, hits give low values",0.972
same,normalized growth,"locus YDL134C, strain PPH21, hits give low values",0.997
same,normalized growth,"locus YDL185W, strain tfp1, hits give low values",0.948
same,normalized growth,"locus YDL192W, strain arf1, hits give low values",0.98
same,normalized growth,"locus YDR001C, strain nth1, hits give low values",0.974
same,normalized growth,"locus YDR069C, strain doa4, hits give low values",0.973
same,normalized growth,"locus YDR101C, strain arx1, hits give low values",0.992
same,normalized growth,"locus YDR137W, strain rgp1, hits give low values",1.17 [resistant] (active)
same,normalized growth,"locus YDR150W, strain NUM1, hits give low values",0.991
same,normalized growth,"locus YDR159W, strain sac3, hits give low values",0.893
same,normalized growth,"locus YDR162C, strain NBP2, hits give low values",0.946
same,normalized growth,"locus YDR195W, strain ref2",1.04
same,normalized growth,"locus YDR297W, strain sur2, hits give low values",0.983
same,normalized growth,"locus YDR318W, strain mcm21, hits give low values",0.973
same,normalized growth,"locus YDR334W, strain swr1, hits give low values",0.99
same,normalized growth,"locus YDR335W, strain msn5, hits give low values",0.995
same,normalized growth,"locus YDR388W, hits give low values",0.981
same,normalized growth,"locus YDR392W, strain spt3, hits give low values",0.823
same,normalized growth,"locus YDR502C, strain sam2, hits give low values",0.96
same,normalized growth,"locus YEL003W, strain gim4, hits give low values",0.931
same,normalized growth,"locus YEL037C, strain rad23, hits give low values",1
same,normalized growth,"locus YEL061C, strain CIN8 (second series), hits give low values",0.983
same,normalized growth,"locus YEL061C, strain CIN8, hits give low values",0.992
same,normalized growth,"locus YER015W, strain faa2, hits give low values",0.993
same,normalized growth,"locus YER016W, strain bim1, hits give low values",0.991
same,normalized growth,"locus YER110C, hits give low values",0.986
same,normalized growth,"locus YER111C, strain swi4, hits give low values",0.997
same,normalized growth,"locus YER155C, strain BEM2 (second series), hits give low values",0.988
same,normalized growth,"locus YER155C, strain BEM2, hits give low values",0.973
same,normalized growth,"locus YER167W, strain BCK2, hits give low values",0.966
same,normalized growth,"locus YFR010W, strain ubp6, hits give low values",0.984
same,normalized growth,"locus YGL078C, strain dbp3, hits give low values",0.968
same,normalized growth,"locus YGL086W, strain mad1, hits give low values",0.975
same,normalized growth,"locus YGL167C, strain pmr1, hits give low values",0.989
same,normalized growth,"locus YGL173C, strain kem1, hits give low values",0.992
same,normalized growth,"locus YGL227W, strain vid30, hits give low values",0.987
same,normalized growth,"locus YGL240W, strain doc1, hits give low values",0.988
same,normalized growth,"locus YGL248W, strain PDE1, hits give low values",1.01
same,normalized growth,"locus YGL253W, strain hxk2, hits give low values",0.987
same,normalized growth,"locus YGR078C, strain PAC10, hits give low values",0.97
same,normalized growth,"locus YGR135W, strain pre9, hits give low values",0.978
same,normalized growth,"locus YGR229C, strain SMI1, hits give low values",0.992
same,normalized growth,"locus YGR252W, strain gcn5, hits give low values",0.984
same,normalized growth,"locus YHR013C, strain ard1, hits give low values",0.862
same,normalized growth,"locus YHR027C, strain rpn1, hits give low values",0.996
same,normalized growth,"locus YHR030C, strain SLT2, hits give low values",0.979
same,normalized growth,"locus YHR079C, strain IRE1 (second series), hits give low values",0.977
same,normalized growth,"locus YHR094C, strain hxt1, hits give low values",0.971
same,normalized growth,"locus YHR129C, strain ARP1, hits give low values",1.01
same,normalized growth,"locus YHR142W, strain chs7, hits give low values",0.971
same,normalized growth,"locus YHR200W, strain rpn10, hits give low values",0.972
same,normalized growth,"locus YIL066C, strain RNR3, hits give low values",0.966
same,normalized growth,"locus YIL073C, strain SPO22, hits give low values",0.887
same,normalized growth,"locus YIL125W, strain kgd1, hits give low values",0.982
same,normalized growth,"locus YIR030C, strain dcg1, hits give low values",0.98
same,normalized growth,"locus YJL092W, strain hpr5, hits give low values",0.987
same,normalized growth,"locus YJL095W, strain BCK1 (second series), hits give low values",1.01
same,normalized growth,"locus YJL095W, strain BCK1, hits give low values",0.999
same,normalized growth,"locus YJL115W, strain asf1, hits give low values",0.977
same,normalized growth,"locus YJL129C, strain trk1, hits give low values",0.888
same,normalized growth,"locus YJL134W, strain LCB3, hits give low values",0.966
same,normalized growth,"locus YJL154C, strain vps35, hits give low values",0.983
same,normalized growth,"locus YJL164C, strain tpk1, hits give low values",0.942
same,normalized growth,"locus YJL166W, strain qcr8, hits give low values",0.875 (active)
same,normalized growth,"locus YJL168C, strain set2, hits give low values",0.974
same,normalized growth,"locus YJL187C, strain SWE1 (second series), hits give low values",0.979
same,normalized growth,"locus YJL187C, strain SWE1, hits give low values",0.995
